Bioassay records as filed in PubChem BioAssay.
Many of the other results were omitted from the sample, so hits are more common in it than they were.
ALOX12 inh – inhibitors of human 12S-lipoxygenase ALOX12; P18054; purified 12hLO, xylenol orange hydroperoxide absorbance; Potency, µM (doses to about 108 µM), hits mostly inhibitors; hit rate 1.1% among 580,000
Target sequence (P18054 whole entry, looked up): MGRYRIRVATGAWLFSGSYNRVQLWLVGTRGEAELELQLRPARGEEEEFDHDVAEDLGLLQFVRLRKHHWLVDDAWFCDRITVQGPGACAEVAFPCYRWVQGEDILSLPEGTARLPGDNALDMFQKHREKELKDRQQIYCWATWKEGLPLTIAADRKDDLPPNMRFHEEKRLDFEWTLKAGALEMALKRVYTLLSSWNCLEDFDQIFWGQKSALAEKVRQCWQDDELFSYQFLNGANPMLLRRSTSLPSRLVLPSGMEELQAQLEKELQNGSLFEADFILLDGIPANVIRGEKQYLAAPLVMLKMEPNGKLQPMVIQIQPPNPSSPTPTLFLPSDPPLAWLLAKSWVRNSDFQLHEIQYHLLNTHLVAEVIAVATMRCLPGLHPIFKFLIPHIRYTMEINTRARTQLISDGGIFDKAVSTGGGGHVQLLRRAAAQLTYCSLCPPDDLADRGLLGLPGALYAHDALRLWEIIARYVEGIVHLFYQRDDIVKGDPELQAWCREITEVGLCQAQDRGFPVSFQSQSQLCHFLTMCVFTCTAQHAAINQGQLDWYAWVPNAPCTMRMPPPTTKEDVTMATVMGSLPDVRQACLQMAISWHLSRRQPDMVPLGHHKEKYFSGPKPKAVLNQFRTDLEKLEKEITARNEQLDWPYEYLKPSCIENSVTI
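Purified human 12hLO at 150 nM in 25 mM Hepes, 0.01% Triton X-100, pH 7.0, preincubated 15 min at room temperature with compound. Reaction started with 40 uM arachidonic acid, 30 min at room temperature. Hydroperoxide measured by Fe-xylenol orange, 573/405 nm absorbance ratio.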
Glioma ERSR ind – inducers of ER stress response in human glioma cells | hit rate 0.02% among 420,000 | U87-MG GRP78 promoter luciferase reporter, 16 h | Potency, µM, actives largely listed as activators; further: series mostly up to about 76 µM; nearly all actives have a fitted effect of over 35% in size
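Stably transfected U87-MG human glioma cells carrying a GRP78-based luminescent sensor were seeded at 1000 cells/well, pin-dosed with compounds and incubated 16 h. Luciferase reagent was then added, and end-point luminescence was read after 10 min at room temperature.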
Sfp inh – inhibitors of Bacillus subtilis Sfp phosphopantetheinyl transferase. hit rate 3.5% among 310,000. Biochemical Sfp PPTase activity, qHTS. Potency, µM, usual class: inhibitors. AID 1490;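 further: the enzyme is Sfp with the accession as filed and its product quenches rhodamine fluorescence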
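Sfp 15 nM + cpd, 15 min RT; start w/ rhodamine-CoA 5 uM, BHQ-2-YbbR 12.5 uM (final); 50 mM Hepes pH 7.6, 10 mM MgCl2, 0.01% NP-40, 0.01% BSA; read 525/598 nm at 0 and 30 min.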
VDR inh – blocks the human vitamin D receptor; AID 504847; Potency, µM, most hits filed as inhibitors; P11473; hit rate 0.93% among 400,000; VDR-SRC2-3 peptide fluorescence polarization, 2 h
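Two reagent solutions held at 4 deg C in the dark were dispensed, compounds pinned at 23 nl, and the mixture incubated 2 h at room temperature. Read-out: fluorescence polarization of VDR–SRC2-3 peptide binding.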
G9a inh – G9a (human) methyltransferase inhibition | G9a H3K9 monomethylation, AlphaScreen, 2 h | Potency, µM (series often up to 102 µM), hits mostly inhibitors | hit rate 8.8% among 350,000; further: nearly all actives have a fitted effect of over 75% in size
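AlphaScreen detection with an anti-monomethyl H3K9 antibody quantified product after a 2 h room-temperature reaction containing 500 nM biotinylated H3K9 peptide, 20 µM SAM and 20 nM enzyme, which had been preincubated 15 min with compound.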
Numbers stand for hits; – = inactive; ? = inconclusive; · = not tested or not shown; [ ] = dose if it differs, or a comment. The call rests on the fitted dose curve; in most records, active means well fitted curve in the direction sought with a large enough effect; inconclusive means small, poorly fitted or top-dose-only effect, or another doubt; inactive means no such curve, though single readings can be large; an effect the other way counts as inactive or inconclusive.

SMILES	ALOX12 inh	Glioma ERSR ind	Sfp inh	VDR inh	G9a inh
CCOCCCNC(=O)Nc1ccc2nc(N3CCOCC3)cc(C)c2c1	–	·	·	·	·
Cc1sc(NC(=O)CCC(=O)O)c(C(N)=O)c1-c1ccccc1	?	–	35.5µM	?	10µM
O=C1/C(=C\c2ccccc2)CCC/C1=C/c1ccccc1	?	–	·	?	·
CC(c1nnc(-c2cccs2)o1)N(C)Cc1ccccc1F (stereo unspecified)	–	·	·	·	·
CCCc1cc(=O)[nH]c2nnc(SCC(=O)Nc3ccc(NC(C)=O)cc3)n12	–	–	·	–	–
C[N+]1(CCCCCCCCCCCCCO)CCCC1	28.2µM	·	·	·	·
Cc1ccc(/C=C/C(=O)OCC(=O)NCCN2C(=O)CSC2=O)o1	–	–	32µM	–	50µM
COc1ccc(C2=CC(c3cc(OC)c(OC)c(OC)c3)NC(=S)N2)cc1 (stereo unspecified)	?	–	–	–	6.3µM
CN1CCN(NC(=O)CN2C(=O)/C(=C/c3ccccc3F)SC2=S)CC1	–	·	–	·	50µM
Nc1nccnc1C(=O)NCc1ccncc1	–	·	·	·	·
O=C(Nc1cccc2ccccc12)O[C@@H]1CO[C@H]2[C@@H]1OC[C@@H]2NC(=S)Nc1ccc(Cl)cc1	35µM	·	·	·	·
O=C(COC(=O)c1ccc(S(=O)(=O)NCc2ccco2)cc1)Nc1ccccc1	–	–	·	–	?
Cc1ccc(NCc2nc3ccccc3n2C)c(C)c1	–	–	–	–	?
COc1ccc(OC)c(CN2CCC(C(=O)N3CCN(c4ccccc4F)CC3)CC2)c1	?	–	–	–	10µM
O=[N+]([O-])c1ccc(Nc2ccc(N3CCOCC3)cc2)c([N+](=O)[O-])c1	–	–	–	–	22µM
OCCN(CCO)c1ccc(C(c2ccccc2Cl)c2ccc(N(CCO)CCO)cc2Cl)c(Cl)c1	·	–	–	–	45µM
COc1ccccc1N1CCN(c2nc(-c3cccnc3)nc3ccccc23)CC1	–	·	·	·	·
Cc1ccccc1-n1c(=O)cc(N2CCN(C(=O)c3ccco3)CC2)[nH]c1=O	–	–	79µM	–	?
N=C1/C(=C\c2ccc(-c3ccc(C(=O)O)cc3)o2)C(=O)N=C2SC=C(c3ccccc3)N12	?	–	32µM	–	·
O=C(Nc1ccccc1)Nc1cccc2nsnc12	40µM	–	63µM	–	–[12.7 µM]
Cc1cc(C(=O)N/N=C/c2cc(Br)c(Br)o2)n[nH]1	–	–	?	?	10µM
O=C(c1ccccc1Cl)N1CCCC(c2nc3ccccc3o2)C1 (stereo unspecified)	–	·	·	·	·
c1ccc(CCNc2nc(-c3ccccn3)cs2)cc1	–	–	20µM	–	·
CN(C)c1ccc2ncc(Nc3ccc(Oc4ccccc4)cc3)n2n1	–	·	·	·	·
S=c1nc(C2COc3ccccc3O2)[nH][nH]1 (stereo unspecified)	?	–	22µM	?	3.5µM
SMILES	ALOX12 inh	Glioma ERSR ind	Sfp inh	VDR inh	G9a inh
Cc1cc(Cl)c(OCCCNCc2ccccc2)c(Br)c1	?	–	?	–	11µM
COCC(=O)Nc1sc2c(c1C(=O)OC)CCC(C)C2 (stereo unspecified)	–	–	–	–	–[12.7 µM]
O=C(/C=C/c1cccc([N+](=O)[O-])c1)NC(=S)Nc1cccc(NC(=O)c2ccccc2Cl)c1	–	–	–	–	–
CC(=O)c1ccc(Sc2ccccc2)c([N+](=O)[O-])c1	–	–	–	–	22.4µM
CCOC(=O)Nc1ccc2c(c1)N(C(=O)CCN1CCN(C)CC1)c1ccccc1S2	?	–	–	–	44.7µM
Cc1ccc(Nc2nc(-c3sc(C)nc3C)cs2)cc1	?	–	?	–	·
Cc1ccccc1CN(C)CC(=O)Nc1ccccc1Oc1ccccc1	?	–	–	–	8.9µM
Cc1ccc(S(=O)(=O)N(CCC(=O)N2CCOCC2)c2ccccc2)cc1	–	–	·	–	14µM
O=C(O)c1cccc(NC(=O)c2cn(-c3ccccc3)nc2-c2ccncc2)c1	–	–	–	–	32µM
CCOC(=O)c1c(NC(=O)C2=C(C)NC(=S)NC2c2ccccc2C(F)(F)F)sc(C)c1C (stereo unspecified)	25µM	–	16µM	–	–
Cc1ccc(NC(=O)c2ccccc2SCC(=O)NC2CC2)c(Cl)c1	–	·	·	·	·
COc1ccc(N2CCN(c3cc(C)c4cccc(C)c4n3)CC2)cc1	–	–	–	–	13µM
CC(=O)c1ccc(NC(=O)c2ccc3ccn(C)c3c2)cc1	–	·	·	·	·
O=C(O)c1cc(Nc2nc(N3CCOCC3)nc(N3CCOCC3)n2)ccc1Cl	–	–	–	–	–
O=C(COc1ccc(Br)cc1)Nc1ccncc1	–	–	–	?	–
NC(Cc1ccc(O)c(O)c1)C(=O)O (stereo unspecified)	·	–	–	·	·
C/C(=N\NC(=O)c1ccc(O)cc1)c1ccc(N2CCOCC2)cc1	–	–	–	–	·
CN1C(=O)C(=O)/C(=C(/O)c2ccc(Br)cc2)C1c1cccc([N+](=O)[O-])c1 (stereo unspecified)	?	–	–	–	50µM
COc1cccc(CC(=O)N2CCCC3(C2)NC(=O)N(Cc2ccccc2)C3=O)c1 (stereo unspecified)	–	·	·	·	·
O=C(c1ccccc1)N1N=C(c2ccccc2)CC1c1ccccc1O (stereo unspecified)	–	–	10µM	?	?
COC(=O)c1ccccc1NC(=O)Cc1noc2ccc(C)cc12	–	–	·	–	–
CCOC(=O)/C(=C/c1ccc(OC(=O)c2ccncc2)cc1)C(C)=O	–	–	–	?	22µM
Cc1nc(NCc2ccccc2)sc1C(=O)N1CCC(C(N)=O)CC1	–	·	·	·	·
CCN1CCN(c2cc(C)c3cc(NC(=S)NCCCN4CCc5ccccc5C4)ccc3n2)CC1	–	–	–	–	32µM
O=C(O)C(c1c[nH]c2cc(Cl)ccc12)N1CCN(C/C=C/c2ccccc2)CC1 (stereo unspecified)	45µM	·	·	·	·
SMILES	ALOX12 inh	Glioma ERSR ind	Sfp inh	VDR inh	G9a inh
O=C1CN(C(=O)c2cc(=O)[nH]c3ccccc23)CCN1	–	·	·	·	·
Cc1nc(CCNC(=O)C2CC2)no1	–	·	·	·	·
Cc1c(C(=O)N2CCC(C(=O)Nc3ccc4c(c3)OCO4)CC2)oc2ccc(F)cc12	–	·	·	·	·
O=C(Cn1nc(-c2cccs2)c2ccccc2c1=O)Nc1ccc(N2CCCCC2)cc1	–	·	·	·	·
CC1CC=CC2C1C(=O)N(Cc1ccccc1)C2c1ccc2ccccc2c1Br (stereo unspecified)	·	?	?	–	·
COc1ccc2c(c1)c(CN1CCOCCNC(=O)CC1)cn2C(C)C	–	·	·	·	·
Cn1ccc2c(N3CCCC3)cc3c(c21)C1CCC3C1 (stereo unspecified)	45µM	–	·	·	·
Cc1ccc(C2=NN(C(=O)CCl)C(c3cccs3)C2)o1 (stereo unspecified)	?	–	50.1µM	–	12.6µM
CN(C)c1cccc(NC2=CC(=[N+]3CCOCC3)CC(C)(C)C2)c1	?	–	–	–	11.2µM
